Data published in PMC7862700, “An all-to-all approach to the identification of sequence-specific readers for epigenetic DNA modifications on cytosine”.

Columns and labels:
Assay in all cases: DAPPL (digital affinity profiling via proximity ligation, sequencing); 10 mM Tris-HCl pH 7.5, 50 mM NaCl, 1 mM DTT, 4% glycerol, room temperature, 30 min; GST-TFs on glutathione beads, 16-mer random dsDNA library, 0.1% formaldehyde crosslink after washing; high values mean tight binding
[1] = molecular target: T1, FLI1 (Homo sapiens, UniProt Q01543 1-452); conditions: protein: recombinant; tags: N-terminal GST; dsDNA, one strand shown
T1 sequence: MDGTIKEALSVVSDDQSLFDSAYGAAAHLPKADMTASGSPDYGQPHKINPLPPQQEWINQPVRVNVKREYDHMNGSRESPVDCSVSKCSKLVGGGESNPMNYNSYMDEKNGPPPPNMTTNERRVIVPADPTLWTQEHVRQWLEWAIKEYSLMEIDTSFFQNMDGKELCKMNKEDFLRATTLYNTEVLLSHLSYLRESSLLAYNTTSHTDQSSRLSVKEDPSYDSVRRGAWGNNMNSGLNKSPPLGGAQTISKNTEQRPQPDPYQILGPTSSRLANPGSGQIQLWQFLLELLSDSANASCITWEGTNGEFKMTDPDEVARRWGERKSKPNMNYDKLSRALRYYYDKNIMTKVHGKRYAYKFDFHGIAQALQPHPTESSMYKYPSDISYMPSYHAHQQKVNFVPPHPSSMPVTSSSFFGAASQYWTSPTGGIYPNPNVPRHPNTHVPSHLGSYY
Method in brief: (§1)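 In yeast, human transcription factors were expressed with a GST fusion, then pulled down on glutathione beads and given DNA barcodes. Pooled with a tag-only sample, they were exposed to 200 nmole of a 16-mer random double-stranded DNA library (Tris/NaCl/DTT/glycerol buffer, room temperature, 30 min), washed, crosslinked with 0.1% formaldehyde, proximity-ligated using BsaI/T4 ligase for 1 h at 37 °C, PCR-amplified and read on an Illumina NextSeq500. Each hexamer's frequency of reads for a factor, divided by the matching frequency for the tag-only sample, gives the binding signal.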

[2] = molecular target: T2, ELK1 (Homo sapiens, UniProt P19419 1-428); conditions: protein: recombinant; tags: N-terminal GST; dsDNA, one strand shown
T2 sequence: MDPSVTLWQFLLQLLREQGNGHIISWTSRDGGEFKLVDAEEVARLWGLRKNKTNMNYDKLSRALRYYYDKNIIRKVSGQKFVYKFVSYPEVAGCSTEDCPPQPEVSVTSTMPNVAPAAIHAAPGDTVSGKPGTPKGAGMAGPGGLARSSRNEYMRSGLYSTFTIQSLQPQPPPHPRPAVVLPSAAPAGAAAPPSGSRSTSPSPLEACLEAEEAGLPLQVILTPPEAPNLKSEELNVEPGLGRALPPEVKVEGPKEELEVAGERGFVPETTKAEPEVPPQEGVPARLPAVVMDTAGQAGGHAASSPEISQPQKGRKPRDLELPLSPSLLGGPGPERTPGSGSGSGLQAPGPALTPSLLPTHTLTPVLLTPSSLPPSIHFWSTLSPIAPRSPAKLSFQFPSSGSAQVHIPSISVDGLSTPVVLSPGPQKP
Method in brief: as §1

[3] = molecular target: T3, GABPA (Homo sapiens, UniProt Q06546 1-454); conditions: protein: recombinant; tags: N-terminal GST; dsDNA, one strand shown
T3 sequence: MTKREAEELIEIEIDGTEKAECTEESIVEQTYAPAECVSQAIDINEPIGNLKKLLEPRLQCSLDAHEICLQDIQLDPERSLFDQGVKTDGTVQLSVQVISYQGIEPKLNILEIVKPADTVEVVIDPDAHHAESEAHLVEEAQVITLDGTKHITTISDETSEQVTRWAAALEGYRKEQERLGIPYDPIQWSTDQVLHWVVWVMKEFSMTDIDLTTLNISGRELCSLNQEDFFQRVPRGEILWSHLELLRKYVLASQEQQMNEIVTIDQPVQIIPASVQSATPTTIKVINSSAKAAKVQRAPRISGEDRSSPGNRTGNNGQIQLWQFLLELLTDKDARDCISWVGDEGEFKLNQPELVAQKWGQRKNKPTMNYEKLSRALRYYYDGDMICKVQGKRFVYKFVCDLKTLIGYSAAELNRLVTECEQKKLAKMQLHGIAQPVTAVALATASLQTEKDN
Method in brief: as §1

[4] = molecular target: T4, ERG (Homo sapiens, UniProt P11308 1-479); conditions: protein: recombinant; tags: N-terminal GST; dsDNA, one strand shown
T4 sequence: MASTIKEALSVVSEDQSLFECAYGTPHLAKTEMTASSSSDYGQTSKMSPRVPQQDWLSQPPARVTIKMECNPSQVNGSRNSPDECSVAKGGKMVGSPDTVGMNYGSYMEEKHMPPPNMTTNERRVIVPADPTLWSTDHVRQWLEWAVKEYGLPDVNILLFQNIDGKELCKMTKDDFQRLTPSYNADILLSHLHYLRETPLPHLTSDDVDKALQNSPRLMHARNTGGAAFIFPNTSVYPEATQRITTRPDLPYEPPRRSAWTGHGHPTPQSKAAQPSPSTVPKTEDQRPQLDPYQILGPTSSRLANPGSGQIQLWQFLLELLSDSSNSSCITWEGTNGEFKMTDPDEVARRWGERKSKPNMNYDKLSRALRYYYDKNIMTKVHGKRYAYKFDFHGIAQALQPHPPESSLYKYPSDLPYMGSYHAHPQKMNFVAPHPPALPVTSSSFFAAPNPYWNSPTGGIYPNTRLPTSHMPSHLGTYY
Method in brief: as §1

[5] = molecular target: ELF1 (Homo sapiens, UniProt P32519 1-619); conditions: protein: recombinant; tags: N-terminal GST; dsDNA, one strand shown
Chain of ELF1 (P32519 whole entry): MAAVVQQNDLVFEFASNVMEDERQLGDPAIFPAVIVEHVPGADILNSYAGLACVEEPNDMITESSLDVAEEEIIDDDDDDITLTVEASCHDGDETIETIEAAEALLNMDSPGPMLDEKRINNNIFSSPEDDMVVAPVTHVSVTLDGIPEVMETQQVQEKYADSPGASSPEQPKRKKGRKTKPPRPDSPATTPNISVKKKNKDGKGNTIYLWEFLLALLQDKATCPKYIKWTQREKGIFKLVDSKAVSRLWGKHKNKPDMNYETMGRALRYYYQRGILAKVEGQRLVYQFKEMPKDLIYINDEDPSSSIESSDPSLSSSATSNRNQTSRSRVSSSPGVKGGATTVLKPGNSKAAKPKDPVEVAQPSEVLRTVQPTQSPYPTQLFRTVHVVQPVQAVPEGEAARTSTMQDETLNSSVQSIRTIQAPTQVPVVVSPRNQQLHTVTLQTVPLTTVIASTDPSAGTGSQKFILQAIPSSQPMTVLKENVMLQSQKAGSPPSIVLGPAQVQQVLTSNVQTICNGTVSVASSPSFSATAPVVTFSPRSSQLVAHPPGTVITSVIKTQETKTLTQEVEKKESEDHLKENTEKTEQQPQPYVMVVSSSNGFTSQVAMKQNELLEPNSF
Method in brief: as §1

[6] = molecular target: T5, EHF (Homo sapiens, UniProt Q9NZC4 1-300); conditions: protein: recombinant; tags: N-terminal GST; dsDNA, one strand shown
T5 sequence: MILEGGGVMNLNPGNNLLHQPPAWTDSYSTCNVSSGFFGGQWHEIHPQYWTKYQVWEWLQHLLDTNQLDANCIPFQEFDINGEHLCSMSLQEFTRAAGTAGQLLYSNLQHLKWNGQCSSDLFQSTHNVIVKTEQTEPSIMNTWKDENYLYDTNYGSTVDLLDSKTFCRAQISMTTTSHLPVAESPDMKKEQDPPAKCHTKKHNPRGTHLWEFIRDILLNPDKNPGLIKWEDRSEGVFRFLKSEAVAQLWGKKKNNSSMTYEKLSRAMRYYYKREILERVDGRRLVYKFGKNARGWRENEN
Method in brief: as §1

[7] = molecular target: SPI1 (Homo sapiens, UniProt P17947 1-270); conditions: protein: recombinant; tags: N-terminal GST; dsDNA, one strand shown
Method in brief: as §1

[8] = molecular target: SPIB (Homo sapiens, UniProt Q01892 1-262); conditions: protein: recombinant; tags: N-terminal GST; dsDNA, one strand shown
Chain of SPIB (Q01892 whole entry): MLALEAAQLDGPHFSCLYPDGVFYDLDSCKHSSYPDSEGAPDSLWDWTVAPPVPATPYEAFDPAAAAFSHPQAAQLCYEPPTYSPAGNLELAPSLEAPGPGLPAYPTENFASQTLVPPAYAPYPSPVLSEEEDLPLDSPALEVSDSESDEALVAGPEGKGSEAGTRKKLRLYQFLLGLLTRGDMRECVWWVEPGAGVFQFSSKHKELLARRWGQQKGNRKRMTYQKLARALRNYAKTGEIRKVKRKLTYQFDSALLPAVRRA
Method in brief: as §1

[9] = molecular target: T6, ELK3 (Homo sapiens, UniProt P41970 1-407); conditions: protein: recombinant; tags: N-terminal GST; dsDNA, one strand shown
T6 sequence: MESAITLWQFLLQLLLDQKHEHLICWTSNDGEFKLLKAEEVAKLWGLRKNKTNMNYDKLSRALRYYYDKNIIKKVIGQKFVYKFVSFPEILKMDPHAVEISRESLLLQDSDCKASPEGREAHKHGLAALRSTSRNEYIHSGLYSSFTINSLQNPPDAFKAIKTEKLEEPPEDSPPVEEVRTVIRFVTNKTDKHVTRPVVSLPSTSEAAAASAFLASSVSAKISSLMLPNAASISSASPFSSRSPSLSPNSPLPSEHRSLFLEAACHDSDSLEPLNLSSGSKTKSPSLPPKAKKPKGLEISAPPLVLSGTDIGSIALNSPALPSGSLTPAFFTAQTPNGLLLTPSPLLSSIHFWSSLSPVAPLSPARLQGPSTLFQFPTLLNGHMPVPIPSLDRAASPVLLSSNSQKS
Method in brief: as §1

[10] = molecular target: T7, FEV (Homo sapiens, UniProt Q99581 1-238); conditions: protein: recombinant; tags: N-terminal GST; dsDNA, one strand shown
T7 sequence: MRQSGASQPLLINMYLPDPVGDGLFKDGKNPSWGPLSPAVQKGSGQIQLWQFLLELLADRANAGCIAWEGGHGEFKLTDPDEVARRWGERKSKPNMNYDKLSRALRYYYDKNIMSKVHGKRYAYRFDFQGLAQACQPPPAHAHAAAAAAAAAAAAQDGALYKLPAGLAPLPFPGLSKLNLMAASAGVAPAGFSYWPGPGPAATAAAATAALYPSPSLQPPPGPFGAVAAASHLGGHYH
Method in brief: as §1

[11] = molecular target: ETV5 (Homo sapiens, UniProt P41161 1-510); conditions: protein: recombinant; tags: N-terminal GST; dsDNA, one strand shown
Chain of ETV5 (P41161 whole entry): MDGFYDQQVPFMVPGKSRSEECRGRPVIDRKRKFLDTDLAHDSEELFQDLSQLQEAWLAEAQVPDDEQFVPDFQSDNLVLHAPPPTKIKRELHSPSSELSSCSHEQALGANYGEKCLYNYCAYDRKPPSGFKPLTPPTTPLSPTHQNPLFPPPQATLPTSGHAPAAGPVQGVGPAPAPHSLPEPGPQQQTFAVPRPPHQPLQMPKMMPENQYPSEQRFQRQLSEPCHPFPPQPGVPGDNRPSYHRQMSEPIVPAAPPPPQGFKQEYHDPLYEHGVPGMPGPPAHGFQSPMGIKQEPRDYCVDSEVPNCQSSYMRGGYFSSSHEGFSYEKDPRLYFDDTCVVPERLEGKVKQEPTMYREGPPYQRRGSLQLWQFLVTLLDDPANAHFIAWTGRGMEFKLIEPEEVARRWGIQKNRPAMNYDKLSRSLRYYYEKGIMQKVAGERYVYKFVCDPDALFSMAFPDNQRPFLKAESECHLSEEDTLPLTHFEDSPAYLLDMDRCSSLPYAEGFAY
Method in brief: as §1

[12] = molecular target: HSF1 (Homo sapiens, UniProt Q00613 1-529); conditions: protein: recombinant; tags: N-terminal GST; chain copies: 3; dsDNA, one strand shown
Chain of HSF1 (Q00613 whole entry): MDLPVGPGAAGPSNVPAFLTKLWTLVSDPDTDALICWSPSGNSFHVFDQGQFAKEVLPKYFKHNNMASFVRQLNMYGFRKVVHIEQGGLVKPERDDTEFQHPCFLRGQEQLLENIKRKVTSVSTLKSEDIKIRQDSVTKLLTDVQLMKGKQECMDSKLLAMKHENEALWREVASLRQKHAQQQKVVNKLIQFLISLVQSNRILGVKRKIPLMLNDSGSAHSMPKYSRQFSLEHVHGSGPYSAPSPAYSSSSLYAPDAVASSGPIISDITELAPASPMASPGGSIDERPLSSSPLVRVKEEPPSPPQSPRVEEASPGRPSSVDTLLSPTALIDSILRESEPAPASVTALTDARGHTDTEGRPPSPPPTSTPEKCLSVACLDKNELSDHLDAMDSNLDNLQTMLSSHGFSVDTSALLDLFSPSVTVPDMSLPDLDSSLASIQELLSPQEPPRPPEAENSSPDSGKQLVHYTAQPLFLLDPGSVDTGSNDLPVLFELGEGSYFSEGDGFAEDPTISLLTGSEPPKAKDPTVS
Method in brief: as §1

[13] = molecular target: T8, SPIC (Homo sapiens, UniProt Q8N5J4 1-248); conditions: protein: recombinant; tags: N-terminal GST; dsDNA, one strand shown
T8 sequence: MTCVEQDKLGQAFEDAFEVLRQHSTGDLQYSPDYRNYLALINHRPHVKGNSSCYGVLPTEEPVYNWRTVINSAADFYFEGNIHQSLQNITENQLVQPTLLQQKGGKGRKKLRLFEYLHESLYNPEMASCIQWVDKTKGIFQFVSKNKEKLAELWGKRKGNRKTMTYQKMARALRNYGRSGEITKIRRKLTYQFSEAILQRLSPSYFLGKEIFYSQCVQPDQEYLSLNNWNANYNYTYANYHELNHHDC
Method in brief: as §1

[14] = molecular target: ELF4 (Homo sapiens, UniProt Q99607 1-663); conditions: protein: recombinant; tags: N-terminal GST; dsDNA, one strand shown
Chain of ELF4 (Q99607 whole entry): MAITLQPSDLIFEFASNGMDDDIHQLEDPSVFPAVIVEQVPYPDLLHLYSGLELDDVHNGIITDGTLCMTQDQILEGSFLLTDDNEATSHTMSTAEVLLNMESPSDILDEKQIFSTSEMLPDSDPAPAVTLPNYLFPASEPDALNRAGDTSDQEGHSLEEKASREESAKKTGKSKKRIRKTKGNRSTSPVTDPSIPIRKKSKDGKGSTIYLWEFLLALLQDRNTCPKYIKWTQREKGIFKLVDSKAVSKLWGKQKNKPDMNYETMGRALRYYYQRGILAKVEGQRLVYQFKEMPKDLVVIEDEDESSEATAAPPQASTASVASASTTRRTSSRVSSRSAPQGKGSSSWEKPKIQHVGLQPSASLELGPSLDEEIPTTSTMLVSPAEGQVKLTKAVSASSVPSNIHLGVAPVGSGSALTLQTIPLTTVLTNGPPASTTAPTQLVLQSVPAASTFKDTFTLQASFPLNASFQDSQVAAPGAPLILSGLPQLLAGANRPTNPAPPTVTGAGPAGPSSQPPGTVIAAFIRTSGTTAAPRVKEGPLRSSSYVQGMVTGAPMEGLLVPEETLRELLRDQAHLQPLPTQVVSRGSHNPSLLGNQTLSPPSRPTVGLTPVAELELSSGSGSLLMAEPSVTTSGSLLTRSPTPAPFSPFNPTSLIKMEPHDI
Method in brief: as §1

[15] = molecular target: T9, ELK4 (Homo sapiens, UniProt P28324-2 1-405); conditions: protein: recombinant; tags: N-terminal GST; dsDNA, one strand shown
T9 sequence: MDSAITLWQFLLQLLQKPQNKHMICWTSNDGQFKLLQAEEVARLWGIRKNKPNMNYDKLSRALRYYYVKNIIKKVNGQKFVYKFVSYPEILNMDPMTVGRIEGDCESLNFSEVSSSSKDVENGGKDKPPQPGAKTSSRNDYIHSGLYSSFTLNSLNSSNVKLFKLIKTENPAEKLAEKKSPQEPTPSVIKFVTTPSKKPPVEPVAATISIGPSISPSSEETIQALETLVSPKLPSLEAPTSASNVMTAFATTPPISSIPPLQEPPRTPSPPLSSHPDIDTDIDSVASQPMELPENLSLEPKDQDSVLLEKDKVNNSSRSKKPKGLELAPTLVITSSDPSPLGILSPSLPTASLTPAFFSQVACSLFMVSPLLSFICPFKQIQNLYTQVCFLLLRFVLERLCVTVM
Method in brief: as §1

[16] = molecular target: T10, ETV2 (Homo sapiens, UniProt O00321 1-342); conditions: protein: recombinant; tags: N-terminal GST; dsDNA, one strand shown
T10 sequence: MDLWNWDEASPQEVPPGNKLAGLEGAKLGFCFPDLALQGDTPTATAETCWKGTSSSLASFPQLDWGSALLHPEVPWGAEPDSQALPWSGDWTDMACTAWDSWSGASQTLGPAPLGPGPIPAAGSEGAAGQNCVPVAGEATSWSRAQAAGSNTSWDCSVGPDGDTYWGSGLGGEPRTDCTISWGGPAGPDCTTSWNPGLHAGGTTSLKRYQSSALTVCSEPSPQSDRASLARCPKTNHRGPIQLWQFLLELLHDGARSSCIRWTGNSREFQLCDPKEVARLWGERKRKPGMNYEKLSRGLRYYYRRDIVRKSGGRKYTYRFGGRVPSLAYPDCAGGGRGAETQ
Method in brief: as §1

[17] = molecular target: T11, ELF3 (Homo sapiens, UniProt P78545 1-371); conditions: protein: recombinant; tags: N-terminal GST; dsDNA, one strand shown
T11 sequence: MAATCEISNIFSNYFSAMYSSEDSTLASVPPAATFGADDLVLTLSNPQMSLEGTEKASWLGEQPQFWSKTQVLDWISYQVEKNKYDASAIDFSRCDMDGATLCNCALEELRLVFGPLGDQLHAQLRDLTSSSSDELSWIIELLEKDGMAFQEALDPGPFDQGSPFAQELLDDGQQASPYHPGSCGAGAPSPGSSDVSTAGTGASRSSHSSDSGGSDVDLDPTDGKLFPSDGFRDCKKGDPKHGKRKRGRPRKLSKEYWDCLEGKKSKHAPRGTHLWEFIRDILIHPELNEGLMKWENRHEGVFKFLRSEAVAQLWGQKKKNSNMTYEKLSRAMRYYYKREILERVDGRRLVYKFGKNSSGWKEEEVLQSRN
Method in brief: as §1

[18] = molecular target: CRX (Homo sapiens, UniProt O43186 1-299); conditions: protein: recombinant; tags: N-terminal GST; dsDNA, one strand shown
Chain of CRX (O43186 whole entry): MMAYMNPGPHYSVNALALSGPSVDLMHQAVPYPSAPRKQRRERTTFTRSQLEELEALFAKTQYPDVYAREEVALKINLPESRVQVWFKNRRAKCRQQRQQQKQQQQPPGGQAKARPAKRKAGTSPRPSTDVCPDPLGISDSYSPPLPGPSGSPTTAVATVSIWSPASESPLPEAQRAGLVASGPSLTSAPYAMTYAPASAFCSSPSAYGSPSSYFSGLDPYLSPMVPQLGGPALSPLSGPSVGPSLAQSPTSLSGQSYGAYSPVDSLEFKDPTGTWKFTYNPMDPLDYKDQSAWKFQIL
Method in brief: as §1

[19] = molecular target: ETV1 (Homo sapiens, UniProt P50549 1-477); conditions: protein: recombinant; tags: N-terminal GST; dsDNA, one strand shown
Chain of ETV1 (P50549 whole entry): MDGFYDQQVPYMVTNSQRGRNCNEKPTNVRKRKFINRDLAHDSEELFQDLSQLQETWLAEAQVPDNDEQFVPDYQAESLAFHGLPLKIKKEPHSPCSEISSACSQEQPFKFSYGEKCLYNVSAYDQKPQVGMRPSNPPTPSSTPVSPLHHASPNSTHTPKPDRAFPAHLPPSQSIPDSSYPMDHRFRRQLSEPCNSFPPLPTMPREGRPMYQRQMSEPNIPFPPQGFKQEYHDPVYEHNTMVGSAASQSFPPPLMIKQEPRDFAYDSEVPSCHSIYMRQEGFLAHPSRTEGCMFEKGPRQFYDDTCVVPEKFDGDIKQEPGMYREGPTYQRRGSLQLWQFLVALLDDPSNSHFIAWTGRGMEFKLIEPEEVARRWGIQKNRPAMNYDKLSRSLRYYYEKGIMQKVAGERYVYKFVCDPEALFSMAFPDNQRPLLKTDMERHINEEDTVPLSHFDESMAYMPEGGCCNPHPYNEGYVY
Method in brief: as §1

ACGACT
binding signal [1]: 1.27 fold enrichment (6-mer frequency, TF over GST control) | binding signal [2]: 1.28 fold enrichment (6-mer frequency, TF over GST control) | binding signal [3]: 1.36 fold enrichment (6-mer frequency, TF over GST control) | binding signal [4]: 1.24 fold enrichment (6-mer frequency, TF over GST control) | binding signal [5]: 1.19 fold enrichment (6-mer frequency, TF over GST control) | binding signal [6]: 1.17 fold enrichment (6-mer frequency, TF over GST control) | binding signal [7]: 1.27 fold enrichment (6-mer frequency, TF over GST control) | binding signal [8]: 1.17 fold enrichment (6-mer frequency, TF over GST control) | binding signal [9]: 1.24 fold enrichment (6-mer frequency, TF over GST control) | binding signal [10]: 1.28 fold enrichment (6-mer frequency, TF over GST control) | binding signal [11]: 1.15 fold enrichment (6-mer frequency, TF over GST control) | binding signal [12]: 1.2 fold enrichment (6-mer frequency, TF over GST control) | binding signal [13]: 1.26 fold enrichment (6-mer frequency, TF over GST control) | binding signal [14]: 1.23 fold enrichment (6-mer frequency, TF over GST control) | binding signal [15]: 1.39 fold enrichment (6-mer frequency, TF over GST control) | binding signal [16]: 1.27 fold enrichment (6-mer frequency, TF over GST control) | binding signal [17]: 1.11 fold enrichment (6-mer frequency, TF over GST control) | binding signal [18]: 1.19 fold enrichment (6-mer frequency, TF over GST control) | binding signal [19]: 1.29 fold enrichment (6-mer frequency, TF over GST control)
